High-throughput results (PubChem BioAssay)
Shown are actives, neighbours in structure and some others; about 7.5% of the full set was active somewhere.
B2AR arrestin: recruits beta-arrestin to the human beta2-adrenergic receptor; P07550; beta-arrestin recruitment to beta2AR, cell-based reporter; Potency, µM (doses to about 46.1 µM), for inactives: at the top dose activation, hits mostly activators; hit rate 0.02% among 330,000; AID 492947;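 also: potency is read from the fitted curve at half-maximal effect; 0% = DMSO controls and full agonism = EC100 isoproterenol or metaproterenol; nearly all actives have a fitted effect of over 65% in size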
RORgamma inh: inhibitors of mouse ROR gamma transcriptional activity; AID 2551; P51450; Drosophila S2 Gal4-RORgamma UAS-luciferase reporter, 20 h; Potency, µM (series often up to 53.6 µM), for the others: at the top dose activity change, negative = inhibition, hits mostly inhibitors; hit rate 5.4% among 310,000; also: potency is read from the fitted curve at half-maximal effect; nearly all actives have a fitted effect of over 60% in size
Target sequence (P51450 whole entry, looked up, the tested form may be a part): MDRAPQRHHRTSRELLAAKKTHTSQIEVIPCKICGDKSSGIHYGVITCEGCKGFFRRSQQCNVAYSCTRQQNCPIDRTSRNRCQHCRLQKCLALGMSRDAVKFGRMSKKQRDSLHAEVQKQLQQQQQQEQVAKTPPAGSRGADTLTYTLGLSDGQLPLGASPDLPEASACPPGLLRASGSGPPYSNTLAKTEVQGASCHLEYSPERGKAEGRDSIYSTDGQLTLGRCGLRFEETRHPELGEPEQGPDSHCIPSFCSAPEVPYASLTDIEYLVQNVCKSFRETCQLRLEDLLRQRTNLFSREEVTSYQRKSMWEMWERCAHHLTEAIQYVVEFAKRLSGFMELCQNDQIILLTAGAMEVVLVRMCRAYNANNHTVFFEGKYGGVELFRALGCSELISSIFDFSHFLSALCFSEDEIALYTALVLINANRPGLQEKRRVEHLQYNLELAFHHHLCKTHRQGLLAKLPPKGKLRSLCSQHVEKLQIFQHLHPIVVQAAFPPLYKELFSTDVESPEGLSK
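Stably transfected Drosophila Schneider cells are the test system, with ROR gamma fused to Gal4 and luciferase under UAS control; luminescence is read after 20 hr of 700 uM copper sulfate induction at ambient temperature.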
TSHR antagonist: blocks TSH signaling through the human TSH receptor | TSHR-expressing cells, TSH-stimulated cAMP HTRF, 2 h; stronger effect = lower value | activity change, negative = inhibition, % at 11.5 µM | hit rate 0.2% among 330,000;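 active = activity change below a set negative limit, meaning inhibition stronger than a set level, cut at about -70% in these data; inconclusive = activity change between two set negative limits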
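TSHR-expressing cells were treated with compounds, then stimulated with TSH at EC80 (4nM final) for 2 hours at 37 deg C. Cellular cAMP was measured by HTRF competition between lysate cAMP and cAMP-d2 for a cryptate-labelled anti-cAMP antibody.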
Gal4-VP16 FLuc: Gal4-VP16 reporter inhibition counter-screen. Potency, µM (titrated, usually from 53.6 µM), for inactives: at the highest dose activity, negative = inhibition, actives largely listed as inhibitors. Drosophila S2 Gal4-VP16 UAS-luciferase, luminescence, 20 h. hit rate 3.5% among 310,000;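 also: Gal4-VP16 expression switched on by copper sulfate through the metallothionein promoter; potency is read from the fitted curve at half-maximal effect; nearly all actives have a fitted effect of over 50% in size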
ELG1 repair inh: blocks ELG1-dependent DNA repair in HEK293T cells | HEK293T ELG1-luciferase reporter, luminescence, 16 h; DNA damage induced by 5-fluorouridine | Potency, µM (series often up to 46.1 µM), inactives show at the highest dose activity change, negative = inhibition, most hits filed as inhibitors | hit rate 2.3% among 330,000; also: potency is read from the fitted curve at half-maximal effect; nearly all actives have a fitted effect of over 55% in size
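5-Fluorouridine DNA damage + compound/DMSO, 2,000 cells/well, 16 h, 37 °C/5% CO2. ONE-Glo, 30 min RT, luminescence. Readout = decrease in reporter signal.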
Active calls of the source: *; ? = inconclusive; · = not tested or not shown; [ ] = remark or other dose. Unless noted, calls follow the shape of the dose curve; as a rule, active = well fitted curve in the direction sought with a large enough effect; inconclusive = small, poorly fitted or top-dose-only effect, or another doubt; inactive = no such curve, though single readings can be large; an effect the other way counts as inactive or inconclusive. Unless noted, % is scaled to controls: 0 for no effect and ±100 for the full control effect.

SMILES | B2AR arrestin | RORgamma inh | TSHR antagonist | Gal4-VP16 FLuc | ELG1 repair inh
C=C(C[C@]1(C(=O)OC)CC2(CC=C(C)C)C(=O)C(C(=O)CC(C)C)=C(O)C(CC=C(C)C)(C1)C2=O)C(=O)OC (stereo not given in full) | · | -20% | · | -10% | ·
CCCCCC(=O)NC(=S)Nc1cccc(C(C)=O)c1 | -1% | 2.8µM* | 7 | ? | ?
C/C=C\C=C/C(=O)Nc1cccc(C2=NOC3(C2)C[C@@H](C(N)=O)N(C(=O)COc2ccc(Cl)cc2)C3)c1 (stereo not given in full) | 0% | -7% | 9 | -7% | 2%
CCCOc1ccc(NC(=O)CC2C(=O)N(c3ccc(OCC)cc3)C(=S)N2C2CC2)cc1 (stereo not given) | 0% | ? | -7 | ? | 10%
COC(=O)Cc1ccc(NC(=S)N2CCC(Cc3ccccc3)CC2)cc1 | 0% | 14µM* | 8 | ? | 1%
COc1ccc(C2=NN(C(=O)CCC(=O)O)C(c3ccccc3OC)C2)cc1 (stereo not given) | 0% | -4% | -7 | 3% | 10%
CC(OC(=O)COc1ccccc1Cc1ccccc1)C(=O)N(C)c1ccccc1 (stereo not given) | 0% | · | -5 | · | 7%
CN1CCN(C(=O)CCN2C(=O)/C(=C/c3cccc(Br)c3)SC2=S)CC1 | 0% | 16µM* | 10 | -14% | 1%
Cc1cc(F)ccc1S(=O)(=O)Nc1ccccc1C(=O)N1CCCC1 | 0% | · | -7 | · | 23%
Cc1cccc(NC(=S)NCCC(C)C)c1 | -1% | -10% | -13 | ? | 2%
COc1ccc(NC(=O)c2cnc(SC)nc2)cc1 | 0% | 38% | -6 | 25% | -15%
CCOc1ccc(CC(=O)NCC(=O)NCc2cc(=O)n(C)c(=O)n2C)cc1 | -1% | -21% | 2 | -3% | 12%
Cc1sc2ncnc(NCC(c3ccccc3)N(C)C)c2c1C (stereo not given) | 0% | -10% | -16 | 20% | -3%
O=C(NC(=S)Nc1ccccc1N1CCOCC1)c1sc2ccccc2c1Cl | -1% | ? | 2 | 2% | 15%
O=C(N/N=C/C(Br)=C\c1ccccc1)c1ccc2nc[nH]c2c1 | ? | 14µM* | 2 | 7.9µM* | ?
Cn1cccc1/C=N/n1c(-c2ccc(Cl)cc2)n[nH]c1=S | 0% | 2.5µM* | -23 | ? | 4%
CC(C)c1ccccc1NC(=O)CC1(CC(=O)O)CCCC1 | -1% | 11% | -3 | -10% | 0%
CCOc1ccc2nc(N3C(=O)CNC3=S)sc2c1 | 4µM* | 1µM* | 0 | 2.8µM* | ?
CCOC(=O)COc1ccccc1/C=C\[N+](=O)[O-] | -2% | 16µM* | ? | 3.5µM* | ?
COc1ccccc1N1CCN(C2CCCN(C(=O)c3cccc(-c4ccco4)c3)C2)CC1 (stereo not given) | 0% | 11% | 6 | -16% | 23µM*
CC(=O)c1c(C)[nH]c(C(=O)N2CCN(S(=O)(=O)c3ccc(C)cc3C)CC2)c1C | 0% | · | -8 | · | ?
Clc1cccc(Nc2ncnc3c2cnn3-c2ccccc2)c1 | 0% | 10µM* | -27 | 22µM* | -20%
Cc1ccsc1/C=N/NC(=O)c1nnn(-c2nonc2N)c1CN(C)c1ccccc1 | -1% | 4µM* | -13 | 3.2µM* | -15%
CCC1(c2ccccc2)NC(=S)N(c2ccc(C)c(C)c2)N1 (stereo not given) | 0% | 2.8µM* | 7 | ? | ?
Cc1ccc(C)c(OCCCCCn2ccnc2)c1 | 0% | 8.9µM* | 7 | -30% | 0%
SMILES | B2AR arrestin | RORgamma inh | TSHR antagonist | Gal4-VP16 FLuc | ELG1 repair inh
COc1ccc(S(=O)(=O)NC(CC(=O)O)c2ccco2)cc1 (stereo not given) | -1% | -1% | -5 | -4% | -3%
CC1O[C@@H](OC2C(O)C(O)C(CO)O[C@H]2OC2C[C@]3(C)C(CC(O)C4[C@@H]([C@]5(C)CC[C@@H](C(C)(C)O)O5)CC[C@]43C)[C@@]3(C)CCC(O)C(C)(C)C23)C(O)C(O)C1O (stereo not given in full) | 0% | · | -3 | · | 9%
CC(C)C(=O)N1CCN(c2c(Cl)cccc2[N+](=O)[O-])CC1 | 0% | -3% | -1 | 7% | -24%
CNC1(C)[C@H]2CC[C@H](C2)C1(C)C (stereo not given in full) | -1% | · | 1 | · | 2%
CC(C)c1cc(C(=O)N/N=C/C=C/c2ccccc2)n[nH]1 | 0% | ? | -8 | 20µM* | -4%
COc1ccc(CCn2c(N)c(C(=O)NCc3ccco3)c3nc4ccccc4nc32)cc1 | ? | ? | -5 | ? | 21µM*
NC(=O)NC(N)=O | · | -18% | · | 7% | ·
COc1ccc(NC(=O)c2nc[nH]c2C(=O)N[C@@H](CC(C)C)C(=O)OC(C)(C)C)cc1 | -1% | 5.6µM* | -10 | 16µM* | ?
Cn1cc(C(=O)c2ccc(Cl)cc2Cl)cc1C(=O)N/N=C(\N)COc1ccc(F)cc1 | 0% | 2.2µM* | 9 | 2.5µM* | -19%
Cc1cc(C)n(-c2nc(N(C)C)nc(N3CCOCC3)n2)n1 | 0% | 3.2µM* | 9 | ? | -28%
CC(C)Oc1ccc(C(=O)N2CCN(C(=O)c3ccco3)CC2)cc1 | 0% | 7% | 10 | 1% | 13%
COc1cc2c(cc1O)CCN(C(=O)CSc1nncn1C)[C@@H]2C | 0% | · | -29 | · | 20%
N#Cc1ccc2c(c1)C[C@]1(CCCCN3C(=O)c4ccccc4C3=O)Oc3c(c(=O)oc4ccc(F)cc34)C2O1 | 0%[9.22 µM] | 7%[10 µM] | · | 4%[10 µM] | ·
COc1ccc(NC(=O)N2CCCC3(CCN(C(=O)c4ccc(OC)cc4)CC3)C2)cc1 | · | 12% | · | 5% | ·
CCc1cc2c(nc1CC)CCN(CC/C(C)=N/O[C@@H](C)c1cn([C@@H]3COC[C@@H]3O)nn1)C2 | · | 0%[10 µM] | · | -3%[10 µM] | ·
Cc1cc(C(=O)N/N=C/c2ccc[nH]2)no1 | 0% | 10µM* | 9 | 11µM* | ?
Cc1ccccc1N=Nc1ccc(O)c2ncccc12 | -2% | 0.63µM* | 11 | 0.89µM* | ?
COc1ccc(/C=C(\C#N)C(=O)NC(C)c2ccccc2)cc1O (stereo not given) | 0% | 13% | -4 | -2% | ?
Cc1cc(O)c2c(c1O)C(=O)C(O)=C(O)C2=O | · | -44% | · | -14% | ·
CC1CCC(NC(=O)CN2C(=O)NC3(CCCCCC3)C2=O)CC1 (stereo not given) | 0% | · | -9 | · | 16%
Cc1cccc(/C=N\NC(=O)c2ccc(Cl)cc2)c1O | -1% | 6.3µM* | 3 | 13µM* | ?
Cc1ccccc1-c1n[nH]c(=S)n1/N=C/C=C/c1ccco1 | -1% | 2.5µM* | -5 | -18% | -26%
